The text below walks through data of the supplement of paper PMC12340860.

± gives the standard deviation of the averaged measurements.

The assay deals with Caenorhabditis elegans infected with Nematocida parisii. The assay can be described thus: progeny production of N. parisii-infected C. elegans relative to uninfected control; higher = stronger inhibition of microsporidia infection (rescue of reproduction). The note with it: 60 µM; incubation time 5 days; spore dose (spores/uL): 18000. On the procedure: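 C. elegans N2 L1 larvae (100 per well, 96-well plate, K-medium with 5x E. coli OP50, 1% DMSO) were infected with Nematocida parisii spores (18,000 spores/uL) that had been pre-incubated for 1 h with each BU-CMD library compound at 60 uM. Plates were incubated 5 days at 21 C with shaking. Progeny were stained with rose bengal, scanned on a flatbed scanner and counted with WorMachine. Progeny number is expressed as % of uninfected DMSO controls on the same plate; three biological replicates per compound; hits were compounds with at least 60% progeny production.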
`COc1ccc(C2=CC3=C(Br)C(=O)C(C)(O)C(=O)C3=CO2)cc1` (centres undefined) gave a progeny production of 80.6 ± 13%. With `COC(=O)C1=C(C)N(CCc2cc(OC)c(OC)c(OC)c2)C(=O)N[C@H]1c1ccccc1` the figure was 38.1 ± 18%; with `CC(=O)[C@@H]1[C@@H](C)N(Cc2ccccc2)C(=O)N[C@H]1c1cccc(C(F)(F)F)c1`, 33.2 ± 12%; with `C=C(C)C[C@@H](O)COc1cc2c(cc1C1(c3cc4c(cc3OC[C@H](O)CC(=C)C)OCO4)C(=O)Nc3cc(F)ccc31)OCO2`, 20.5 ± 11%.
